# Assay outcomes (PubChem)
# aSyn 5UTR act – Activators working through SNCA 5'UTR binding (MLPCN). alpha-synuclein 5'UTR reporter, activators screen. activity score, % (tested at 7.5 µM), hits read low. hit rate 7.1% among 300,000; in the data active means activity score below about -60%
# Active calls of the source: *. Only a sample is shown.
SMILES,aSyn 5UTR act
Cc1cc(C)n2nc(-c3ccccc3)cc2n1,-97*
CC(C)[C@H](NC(=O)c1ccccc1Cl)C(=O)Nc1nc(-c2ccccn2)cs1,64
Cc1ccc(C(=O)NNc2c3ccccc3nc3ccccc23)cc1,-87*
O=C(Nc1ccccc1)OCCCc1ccccc1,-119*
COc1ccc(-c2csc(-n3cccn3)n2)cc1,-153*
CN(C)CCNc1ncnc2c1sc1nc(N3CCOCC3)c3c(c12)CC(C)(C)SC3,72
CC(C)Oc1ccc(Nc2ncnc3ccccc23)cc1,-136*
O=C(N/N=C/c1ccccc1)c1ccco1,-107*
COc1ccc(C(=O)/C=C/C(=O)N(CC(=O)NC2CCCCC2)Cc2ccccc2)c(O)c1,67
Cc1ccc(-c2noc(C3CCCN(C(=O)c4ccccc4Br)C3)n2)o1 (centres undefined),-92*
COc1cc(OC)cc(C(=O)Nc2ccc(N3CCN(C(=O)c4cccs4)CC3)cc2)c1,-180*
COc1ccc(-n2c(=S)[nH]c3cc(C(=O)Nc4ccc(C)c(F)c4)ccc3c2=O)c(OC)c1,-73*
O=C1NC(=O)/C(=C\c2ccc(OCc3cccc(C(=O)O)c3)c(Cl)c2)N1,70
COc1cccc2c1C(=O)c1c(O)c3c(c(O)c1C2=O)C[C@](O)(C(C)=O)C[C@H]3O[C@@H]1C[C@@H](N)[C@@H](O)[C@@H](C)O1,111
CN=c1scc(-c2cccs2)n1/N=C/c1ccccc1O,103
Brc1ccc(/C=N/Nc2nc3ccccc3o2)cc1,-191*
CCCC(=O)Nc1nc(-c2ccccc2)ns1,-152*
CC(=O)Nc1sc(N/N=C/c2ccc(N(C)C)cc2)nc1-c1ccc(C)cc1,-68*
CSc1ccc(CC(=O)N2CCC(n3nccc3NC(=O)C3CC3)CC2)cc1,-116*
CN(C)C=Nc1ccc2nn(-c3ccccc3)nc2c1,-211*
O=C(Nc1ccc(Cl)c(Cl)c1)c1ccc2c(c1)OCO2,-133*
Cc1cccc(NS(=O)(=O)c2ccc(-c3cnc(C4CC4)o3)cc2)c1C,100
O=C(Nc1ccc2c(c1)OCO2)c1cnc2n(c1=O)CCS2,-125*
CCN1/C(=C2/SC(=S)N(C)C2=O)C=Cc2cc(C)ccc21,-68*
CCOC(=O)c1sc(NC(=O)CSc2nccn2C)nc1C,-112*
SMILES,aSyn 5UTR act
CCCCn1c(=O)[nH]c(=O)c2c1nc(Cn1ncc(Cl)c(Cl)c1=O)n2CCC,-106*
CC(C)C[C@@H](CSc1ccc(Br)cc1)N1CCN(CC(C)C)CCC1=O,-148*
CC(=O)c1cccc(OCc2cc(C(=O)N3C[C@H]4CC[C@H]3C4)no2)c1,-134*
CCCCOc1ccc(C(=O)Nc2ccc3c(c2)OCO3)cc1,-93*
CC(=O)Nc1sc(N/N=C\c2ccccc2F)nc1-c1cccs1,-184*
COC(=O)c1ccc(N2CCN(C)CC2)c(NC(=O)COc2ccc(OC)cc2)c1,-68*
COc1cccc(NC(=S)Nc2cccc3ccccc23)c1,-70*
S=C(NNC(=S)Nc1ccccc1)Nc1ccccc1,-145*
c1ccc2[nH]c(NCc3ccc4c(c3)OCO4)nc2c1,-180*
Cc1ccc(OCCOc2ccc(Cl)cc2Cl)c([N+](=O)[O-])n1,-88*
CCOC(=O)c1cnc(NCc2ccccc2)nc1C,-73*
Cc1cc2nc(-c3cccnc3SCC(=O)NCc3ccco3)[nH]c2cc1C,-145*
COc1ccc(Nc2oc(-c3ccc(Cl)cc3)nc2C#N)cc1,-77*
O=C(CSc1ccc(Br)cc1)N1CCOCC1,-65*
Cc1ccc2nc3sc(C(=O)N4CCOCC4)c(N)c3cc2c1,100
O=C(Nc1ccccc1)ON=C1c2ccccc2-c2ccccc21,-106*
Cc1cc(C(=O)COC(=O)c2ccc(Br)o2)c(C)n1Cc1ccco1,-116*
CN(C)c1ccc(-c2ccccc2)nn1,-148*
C=CCN(C(=O)CCc1ccccc1OC)c1nc(-c2ccc(S(C)(=O)=O)cc2)cs1,71
CC(=O)Oc1ccc(-c2nc(-c3cccnc3)no2)cc1,-93*
Cc1ccc(NC(=O)Nc2ccccc2)nc1,-119*
CS(=O)(=O)N1N=C(c2ccccc2)CC1c1ccc2c(c1)OCO2 (centres undefined),-275*
CCN(CC)C(=O)Oc1ccc2c(=O)c(-c3ccc(OC)cc3)coc2c1,-125*
COc1cc(/C=N/n2cnnc2)ccc1OCc1ccccc1,-72*
COc1cc2c(cc1NCc1ccccn1)oc1ccccc12,-154*
SMILES,aSyn 5UTR act
CCCc1cc(N2CCOCC2)n2ncc(-c3ccccc3)c2n1,-67*
CCS(=O)(=O)N1CCC(C(=O)Nc2ccc3c(c2)CCC3)CC1,-83*
O=[N+]([O-])c1ccc(N2CCc3ccccc3C2)nc1,-66*
O=C(Nc1ccccn1)c1ccc(Cl)c(S(=O)(=O)N2CCCCCC2)c1,-81*
Cc1ccc2nc(-c3ccc(NC(=O)CCN4C(=O)c5ccccc5C4=O)cc3)sc2c1,-171*
CCOc1nc(C)ccc1-c1noc(-c2ccco2)n1,-79*
CCC(C)N1C(=O)S/C(=C/c2ccc(N3CCOCC3)cc2C)C1=O (centres undefined),-167*
Cc1oc(-c2ccc(-c3ccccc3)cc2)nc1CN1CCN(CC(=O)N(C)C)CC1,-143*
CCOC(=O)c1ccc(Nc2nc(-c3cccnc3)nc3ccccc23)cc1,-103*
COc1ccc(/C=C2\COc3ccccc3C2=O)c(OC)c1,-140*
O=C(Nc1ccc(N2CCOCC2)c(Cl)c1)c1cc2ccccc2o1,-204*
O=C1SC(SC(=Nc2ccccc2)Nc2ccccc2)C(=O)N1c1ccccc1 (centres undefined),-132*
CCOC(=O)c1oc2ccccc2c1NC(=O)COc1ccc(F)cc1,61
O=C(Cn1ncc(N2CCOCC2)c(Cl)c1=O)c1ccc(Cl)cc1,-105*
O=C(COc1ccccc1)Nc1cccc(-c2nc3ccccc3[nH]2)c1,-63*
Cc1cnc(C(=O)Nc2nnc(C3CC3)s2)cn1,-97*
CC(=O)NC1Sc2ccccc2N=C1c1ccccc1 (centres undefined),-181*
COc1cccc(/C=N/NC(=S)Nc2cccc(C(=O)O)c2)c1O,55
CCOC(=O)c1csc(-c2ccc3c(c2)CCO3)n1,-110*
COC(=O)c1ccc(N2CCN(c3ccccc3)CC2)c(N)c1,-134*
COC(=O)Nc1nc2ccc(C(=O)c3ccc(F)cc3)cc2[nH]1,99
COc1cc(/C=N/Nc2nc3ccccc3s2)ccc1OC(=O)c1ccccc1F,-387*
Cc1nnc(SCC(=O)Nc2nc3c(s2)CC(C)CC3)s1 (centres undefined),-75*
CCN(CC)C(=O)c1cc(-c2ccccc2OC)on1,-125*
FC(F)Oc1ccccc1/C=N/Nc1nc2ccccc2o1,-165*
SMILES,aSyn 5UTR act
Cc1cccc(-n2nnc(C(=O)Nc3ccc(F)cc3)c2N)c1,-196*
O=C(Nc1ccc2nsnc2c1)NC1CCCCC1,-197*
CCc1nnc(NC(=O)CSc2nc(-c3ccc(OC)cc3)ns2)s1,-84*
Clc1ccc(/C=N/N2CCCCC2)cc1,-103*
N/C(=N\OC(=O)CCCc1ccccc1)c1ccccc1Cl,-98*
CCCCCNc1nc(-c2ccccc2)cs1,-169*
c1ccc(COc2ccc(OCCCN3CCCC3)cc2)cc1,55
O=c1[nH]nc(Cc2ccc3ccccc3n2)c2ccccc12,-71*
CC1c2cc3c(cc2CCN1C(=O)c1cccc(Cl)c1)OCCCO3 (centres undefined),-65*
COCCn1c(COc2ccc(OC)cc2)nc2ccccc21,-82*
CCN(C(=O)c1ccccc1F)c1nc(-c2ccc(OC)cc2)cs1,-199*
C(C#CCCCCCCCCC[n+]1ccccc1)#CCCCCCCCCC[n+]1ccccc1,73
Cc1cc(C(=O)Nc2ccc(Cl)cc2)c(C)n1Cc1cccs1,-67*
CC(=O)c1cnc2cc(-c3ccc(C)cc3)nn2c1C,-243*
Cc1ccc(-c2cc(N)n[nH]2)cc1,-73*
CCN(CC)c1ccc(NC(=S)Nc2ccc(F)cc2)cc1,-91*
Cc1ccc(C(=O)N/N=C\c2ccc(-c3ccc(Cl)c(Cl)c3)o2)cn1,-66*
Fc1cccc(NC(=S)NCc2ccccn2)c1,-94*
